# ± gives the standard deviation of the averaged measurements.
# What was measured:
# Experiment in all cases: promoter activity interaction Z-score (Lux/OD deviation from empty-vector control); higher = stronger promoter induction by the compound
# [1] = system: E. coli BW25113 acrABp lux reporter
# How it was run: (§1)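 Low-copy luxCDABE promoter reporters were carried by E. coli BW25113, either wild type or lacking one of three genes, grown in 40 µl LB Lennox in 384-well plates at 37°C. Each compound was run at four 1:2 dilutions in biological duplicates, with OD600 and luminescence read every 30 min for 12 h. Integration used 0–8 h for wild type and 1–9 h for deletion strains, and wells under 10% of the median growth value were removed. Luminescence normalised to growth was fitted against a control, and the Z-transformed residual is the score.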
# [2] = system: E. coli BW25113 ompFp lux reporter
# How it was run: as §1
# [3] = system: E. coli BW25113 robp lux reporter
# How it was run: as §1
# [4] = system: E. coli BW25113 soxSp lux reporter
# How it was run: as §1
# [5] = system: E. coli BW25113 tolCp lux reporter
# How it was run: as §1
# [6] = 13.3 µg/ml, genetic background: wild type
# [7] = 13.3 µg/ml, genetic background: ΔmarA
# [8] = 13.3 µg/ml, genetic background: Δrob
# [9] = 13.3 µg/ml, genetic background: ΔsoxS
# [10] = 26.6 µg/ml, genetic background: wild type
# [11] = 26.6 µg/ml, genetic background: ΔmarA
# [12] = 26.6 µg/ml, genetic background: Δrob
# [13] = 26.6 µg/ml, genetic background: ΔsoxS
# [14] = 53.2 µg/ml, genetic background: wild type
# [15] = 53.2 µg/ml, genetic background: ΔmarA
# [16] = 53.2 µg/ml, genetic background: Δrob
# [17] = 53.2 µg/ml, genetic background: ΔsoxS
# [18] = 106.3 µg/ml, genetic background: wild type
# [19] = 106.3 µg/ml, genetic background: ΔmarA
# [20] = 106.3 µg/ml, genetic background: Δrob
# [21] = 106.3 µg/ml, genetic background: ΔsoxS
compound,measurement,setting,value
NCCc1c[nH]c2ccc(O)cc12 [Serotonine],promoter activity interaction Z-score,[1]; [6],-0.00265 ± 0.11
same,promoter activity interaction Z-score,[1]; [7],-0.788 ± 0.29
same,promoter activity interaction Z-score,[1]; [8],-0.254 ± 0.091
same,promoter activity interaction Z-score,[1]; [9],-0.249 ± 0.17
same,promoter activity interaction Z-score,[1]; [10],0.0217 ± 0.063
same,promoter activity interaction Z-score,[1]; [11],-0.85 ± 0.58
same,promoter activity interaction Z-score,[1]; [12],-0.276 ± 0.24
same,promoter activity interaction Z-score,[1]; [13],-0.0282 ± 0.36
same,promoter activity interaction Z-score,[1]; [14],-0.325 ± 0.06
same,promoter activity interaction Z-score,[1]; [15],-0.49 ± 0.22
same,promoter activity interaction Z-score,[1]; [16],-0.415 ± 0.17
same,promoter activity interaction Z-score,[1]; [17],-0.545 ± 0.3
same,promoter activity interaction Z-score,[1]; [18],0.00625 ± 0.31
same,promoter activity interaction Z-score,[1]; [19],-0.338 ± 0.23
same,promoter activity interaction Z-score,[1]; [20],-0.109 ± 0.092
same,promoter activity interaction Z-score,[1]; [21],-0.397 ± 0.11
same,promoter activity interaction Z-score,[2]; [6],-0.556 ± 0.15
same,promoter activity interaction Z-score,[2]; [7],-0.881 ± 0.092
same,promoter activity interaction Z-score,[2]; [8],-0.716 ± 0.021
same,promoter activity interaction Z-score,[2]; [9],-0.309 ± 0.16
same,promoter activity interaction Z-score,[2]; [10],-0.212 ± 0.059
same,promoter activity interaction Z-score,[2]; [11],-0.69 ± 0.35
same,promoter activity interaction Z-score,[2]; [12],-1.16 ± 0.13
same,promoter activity interaction Z-score,[2]; [13],-0.158 ± 0.048
same,promoter activity interaction Z-score,[2]; [14],-0.996 ± 0.15
same,promoter activity interaction Z-score,[2]; [15],-0.794 ± 0.068
same,promoter activity interaction Z-score,[2]; [16],-0.999 ± 0.19
same,promoter activity interaction Z-score,[2]; [17],-0.802 ± 0.085
same,promoter activity interaction Z-score,[2]; [18],-0.733 ± 0.22
same,promoter activity interaction Z-score,[2]; [19],-0.818 ± 0.24
same,promoter activity interaction Z-score,[2]; [20],-0.632 ± 0.014
same,promoter activity interaction Z-score,[2]; [21],-0.689 ± 0.16
same,promoter activity interaction Z-score,[3]; [6],-0.357 ± 0.24
same,promoter activity interaction Z-score,[3]; [7],-0.786 ± 0.2
same,promoter activity interaction Z-score,[3]; [8],-0.355 ± 0.17
same,promoter activity interaction Z-score,[3]; [9],0.188 ± 0.045
same,promoter activity interaction Z-score,[3]; [10],0.207 ± 0.12
same,promoter activity interaction Z-score,[3]; [11],-0.465 ± 0.14
same,promoter activity interaction Z-score,[3]; [12],-0.388 ± 0.26
same,promoter activity interaction Z-score,[3]; [13],0.275 ± 0.77
same,promoter activity interaction Z-score,[3]; [14],-0.669 ± 0.27
same,promoter activity interaction Z-score,[3]; [15],-0.144 ± 0.64
same,promoter activity interaction Z-score,[3]; [16],-0.179 ± 0.34
same,promoter activity interaction Z-score,[3]; [17],-0.554 ± 0.4
same,promoter activity interaction Z-score,[3]; [18],0.176 ± 0.072
same,promoter activity interaction Z-score,[3]; [19],0.574 ± 0.46
same,promoter activity interaction Z-score,[3]; [20],0.0481 ± 0.46
same,promoter activity interaction Z-score,[3]; [21],-0.714 ± 0.32
same,promoter activity interaction Z-score,[4]; [6],-0.18 ± 0.0085
same,promoter activity interaction Z-score,[4]; [7],-0.19 ± 0.0051
same,promoter activity interaction Z-score,[4]; [8],-0.045 ± 0.2
same,promoter activity interaction Z-score,[4]; [9],-0.24 ± 0.11
same,promoter activity interaction Z-score,[4]; [10],-0.101 ± 0.061
same,promoter activity interaction Z-score,[4]; [11],-0.181 ± 0.093
same,promoter activity interaction Z-score,[4]; [12],-0.254 ± 0.35
same,promoter activity interaction Z-score,[4]; [13],-0.331 ± 0.17
same,promoter activity interaction Z-score,[4]; [14],-0.456 ± 0.097
same,promoter activity interaction Z-score,[4]; [15],-0.276 ± 0.14
same,promoter activity interaction Z-score,[4]; [16],-0.264 ± 0.11
same,promoter activity interaction Z-score,[4]; [17],-0.531 ± 0.027
same,promoter activity interaction Z-score,[4]; [18],-0.199 ± 0.16
same,promoter activity interaction Z-score,[4]; [19],-0.243 ± 0.18
same,promoter activity interaction Z-score,[4]; [20],-0.285 ± 0.11
same,promoter activity interaction Z-score,[4]; [21],-0.676 ± 0.071
same,promoter activity interaction Z-score,[5]; [6],-0.64 ± 0.46
same,promoter activity interaction Z-score,[5]; [7],-0.135 ± 0.24
same,promoter activity interaction Z-score,[5]; [8],0.259 ± 1.6
same,promoter activity interaction Z-score,[5]; [9],-0.321 ± 0.043
same,promoter activity interaction Z-score,[5]; [10],0.564 ± 0.026
same,promoter activity interaction Z-score,[5]; [11],-0.00904 ± 0.37
same,promoter activity interaction Z-score,[5]; [12],-0.3 ± 0.55
same,promoter activity interaction Z-score,[5]; [13],0.737 ± 0.3
same,promoter activity interaction Z-score,[5]; [14],-0.749 ± 0.61
same,promoter activity interaction Z-score,[5]; [15],-0.0593 ± 0.84
same,promoter activity interaction Z-score,[5]; [16],-0.236 ± 1.2
same,promoter activity interaction Z-score,[5]; [17],-0.229 ± 1.1
same,promoter activity interaction Z-score,[5]; [18],-0.235 ± 0.56
same,promoter activity interaction Z-score,[5]; [19],0.575 ± 0.063
same,promoter activity interaction Z-score,[5]; [20],-0.637 ± 0.9
same,promoter activity interaction Z-score,[5]; [21],-0.781 ± 0.14

# — the supplement of paper PMC12282887
